Source: the antibiotic and cytotoxicity screens of Wong et al. (2023)
Screen size: about 39,000 compounds; about 1,500 (3.8%) were called active. The entries come from a sample that favours actives as a whole.

System: HSkMC (human skeletal muscle cells)
Experiment: cytotoxicity call (relative viability < 0.9)
Conditions: 10 µM

Structure (SMILES) | cytotoxicity call
C[C@@H]1CN([C@@H](C)CO)C(=O)CCCn2cc(nn2)CO[C@@H]1CN(C)C(=O)Nc1cccc(C(F)(F)F)c1 | inactive
COc1ccc(S(=O)(=O)N(C)C[C@@H]2Oc3ccc(NC(=O)Nc4cc(Cl)cc(Cl)c4)cc3CC(=O)N([C@@H](C)CO)C[C@@H]2C)cc1Cl | active
Cc1noc(C)c1S(=O)(=O)Nc1ccc2c(c1)C(=O)N([C@H](C)CO)C[C@H](C)[C@@H](CN(C)Cc1ccc(Cl)c(Cl)c1)OCCCC[C@H](C)O2 | inactive
C[C@@H]1CCCCO[C@@H](CN(C)C(=O)NC2CCCCC2)[C@H](C)CN([C@@H](C)CO)C(=O)c2cc(NC(=O)Nc3ccccc3)ccc2O1 | inactive
Cc1noc(C)c1NC(=O)Nc1ccc2c(c1)C(=O)N([C@@H](C)CO)C[C@H](C)[C@H](CN(C)C(=O)NC(C)C)O2 | inactive
CC1(C)OC2CC3C4CCC5=CC(=O)CCC5(C)C4(F)C(O)CC3(C)C2(C(=O)CCl)O1 (centres undefined) | inactive
COc1ccc(cc1)CN1C[C@]2(CCN(CC2)Cc2ccccc2OC)c2c([nH]c3cc(ccc23)OC)[C@@H]1CO | inactive
C[C@@H]1CCCCO[C@H](CN(C)C(=O)NC2CCCCC2)[C@@H](C)CN([C@@H](C)CO)C(=O)c2cc(NC(=O)Nc3ccc(C(F)(F)F)cc3)ccc2O1 | inactive
Cc1ccc(S(=O)(=O)Nc2cccc3c2O[C@H](CN(C)CC2CC2)[C@H](C)CN([C@@H](C)CO)C3=O)cc1 | inactive
C[C@@H]1CN([C@@H](C)CO)C(=O)c2cc(NC(=O)Nc3ccc4c(c3)OCO4)ccc2O[C@H]1CN(C)Cc1ccc(Cl)c(Cl)c1 | inactive
COc1ccc2c3c([nH]c2c1)[C@H](CO)N(C[C@]13CCN(CC1)CC1CCCC1)C(=O)Nc1cccc(c1)F | inactive
COc1ccc(S(=O)(=O)Nc2cccc3c2O[C@@H](CN(C)CC2CC2)[C@@H](C)CN([C@H](C)CO)C3=O)cc1 | inactive
CO[C@H](C(=O)N(C)C[C@H]1OCc2ccccc2-c2c(n(C)c3ccccc23)C(=O)N([C@@H](C)CO)C[C@H]1C)c1ccccc1 | inactive
C[C@@H]1CN([C@@H](C)CO)C(=O)c2cc(NS(=O)(=O)c3ccc(F)cc3)ccc2O[C@@H]1CN(C)Cc1ccc(Cl)c(Cl)c1 | inactive
COc1cccc(S(=O)(=O)N(C)C[C@@H]2OCc3cnnn3CCCC(=O)N([C@H](C)CO)C[C@@H]2C)c1 | inactive
C[C@H]1CN([C@@H](C)CO)C(=O)c2cccc(NC(=O)Nc3ccc(C(F)(F)F)cc3)c2O[C@H]1CN(C)Cc1ccc(Cl)c(Cl)c1 | active
COc1c(C)cnc2c1c(=O)n(CC(N)=O)c(=O)n2C | inactive
Cc1nnc(SCC2=C(C(=O)O)N3C(=O)[C@@H](NC(=O)Cn4cnnn4)[C@H]3SC2)s1 | inactive
C[C@H](CO)N1C[C@H](C)[C@@H](CN(C)Cc2ccccc2)OCCCC[C@H](C)Oc2ccc(NC(=O)Nc3ccc(C(F)(F)F)cc3)cc2C1=O | active
C[C@H](CO)N1C[C@H](C)[C@@H](CN(C)S(=O)(=O)c2cn(C)cn2)Oc2c(NC(=O)C3CCOCC3)cccc2C1=O | inactive
COc1ccc(NC(=O)Nc2ccc3c(c2)C(=O)N([C@@H](C)CO)C[C@H](C)[C@@H](CN(C)Cc2ccc(C(F)(F)F)cc2)OCCCC[C@@H](C)O3)cc1 | inactive
CN1CCN(C(=O)C[C@H]2CC[C@@H]3[C@H](COC[C@@H](O)CN3S(=O)(=O)c3cccc(F)c3)O2)CC1 | inactive

Structure (SMILES) | cytotoxicity call
C[C@@H]1CN([C@H](C)CO)C(=O)c2cc(NC(=O)Nc3cccc4ccccc34)ccc2O[C@H]1CN(C)Cc1ccc(C(=O)O)cc1 | inactive
C=CCC[C@H](Cc1ccc(F)cc1)C(=O)OC[C@@H](Cc1c[nH]c2ccccc12)NC(=O)[C@@H](CC=C)CC(=O)N(CCO)Cc1ccccc1 | inactive
Cc1noc(C)c1S(=O)(=O)Nc1ccc2c(c1)C(=O)N([C@H](C)CO)C[C@H](C)[C@@H](CN(C)C(=O)NC(C)C)O2 | inactive
C[C@H]1CN([C@@H](C)CO)C(=O)c2cccc(NC(=O)Nc3ccc(F)cc3)c2O[C@@H]1CN(C)Cc1ccc(Cl)c(Cl)c1 | active
[N-]=[N+]=NCCOCCNC(=O)CCCOc1ccc(CS(=O)c2nnc(-c3ccc(F)cc3)o2)nc1 (centres undefined) | active
COc1ccc(CN(C)C[C@H]2Oc3ccc(NC(=O)C4CC4)cc3CC(=O)N([C@@H](C)CO)C[C@H]2C)cc1 | inactive
C[C@H](CO)N1C[C@H](C)[C@H](CN(C)S(=O)(=O)c2cccs2)Oc2ncc(C#CC(C)(C)O)cc2C1=O | inactive
COc1ccc(NC(=O)N(C)C[C@H]2OCCCC[C@H](C)Oc3ccc(NC(=O)c4ccccc4)cc3C(=O)N([C@@H](C)CO)C[C@@H]2C)cc1 | inactive
C[C@@H]1CN([C@@H](C)CO)C(=O)c2cccc(NC(=O)c3cnccn3)c2O[C@@H]1CN(C)S(=O)(=O)c1ccccc1 | inactive
OS(=O)(=O)c1ccc(cc1)/C/1=C\2/N/C(=C(\C3=N/C(=C(/c4ccc(cc4)S(=O)(=O)O)c4ccc([nH]4)/C(=C\4/C=CC1=N4)c1ccc(cc1)S(=O)(=O)O)C=C3)c1ccc(cc1)S(=O)(=O)O)C=C2 | inactive
C[C@H](CO)N1C[C@H](C)[C@H](CN(C)Cc2ccc(Cl)c(Cl)c2)Oc2ccc(NC(=O)Nc3ccc(F)cc3)cc2CC1=O | active
C[C@H](CO)N1C[C@H](C)[C@H](CN(C)S(=O)(=O)c2ccc(Cl)cc2)Oc2c(NC(=O)Nc3ccc(C(F)(F)F)cc3)cccc2C1=O | inactive
C[C@H](CO)N1C[C@H](C)[C@@H](CN(C)C(=O)Nc2cccc(Cl)c2Cl)OCc2ccccc2-c2c(n(C)c3ccccc23)C1=O | active
CCNC(=S)N1CCOCC1 | inactive
COc1cccc(S(=O)(=O)Nc2ccc3c(c2)[C@H]2C[C@@H](CC(=O)NCCc4ccccc4)O[C@H](CO)[C@H]2O3)c1 | active
C[C@@H]1CN([C@@H](C)CO)C(=O)Cc2cc(NC(=O)CCC(F)(F)F)ccc2O[C@H]1CN(C)S(=O)(=O)c1ccccc1 | inactive
CN(C)CC(=O)N[C@H]1C=C[C@H](CC(=O)NCCN2CCCCC2)O[C@H]1CO | inactive
COc1ccc(CN(C)C[C@@H]2Oc3ccc(NS(=O)(=O)c4cn(C)cn4)cc3C(=O)N([C@@H](C)CO)C[C@H]2C)cc1 | inactive
CN(C)CC(=O)N1[C@@H]2c3cccc(=O)n3C[C@H]1[C@H](CO)[C@H]2C(=O)NCc1ccccc1 | inactive
C[C@@H]1CN([C@@H](C)CO)C(=O)Cc2cc(NC(=O)Nc3ccc(C(F)(F)F)cc3)ccc2O[C@@H]1CN(C)C(=O)Nc1ccc(F)cc1 | active
Cc1noc(C)c1S(=O)(=O)N(C)C[C@@H]1OCCCC[C@@H](C)Oc2ccc(NC(=O)Nc3ccccc3)cc2C(=O)N([C@H](C)CO)C[C@H]1C | inactive
C[C@H](CO)N1C[C@H](C)[C@@H](CN(C)C(=O)Nc2ccc3c(c2)OCCO3)OCc2cnnn2CCCC1=O | inactive

Structure (SMILES) | cytotoxicity call
C[C@H]1CN([C@@H](C)CO)C(=O)c2cc(NC(=O)Nc3ccc(F)cc3)ccc2O[C@H]1CN(C)C(=O)Nc1ccc(C(F)(F)F)cc1 | inactive
C=CCOC(=O)[C@H]1[C@@H]2C(=O)O[C@@H](c3ccccc3)[C@@H](c3ccccc3)N2[C@@H](c2ccc(OCCOC(=O)[C@H]3C[C@H]4C(=O)N[C@@H](Cc5ccccc5)C(=O)N4[C@H]3c3cccc(OCCO)c3)cc2)[C@]12C(=O)Nc1ccccc12 | inactive
CC(C)c1c(O)ccc2c1CCC1C(C)(C=O)CCCC21C (centres undefined) | inactive
CC1=C2C/C=C(\C)[C@H](O[C@H]3O[C@@H](CO)[C@@H](O)[C@@H](O)[C@@H]3O)C/C=C(\C)C[C@@H]2OC1=O | inactive
C[C@H](CO)N1C[C@H](C)[C@@H](CN(C)Cc2ccccc2C(F)(F)F)OCc2ccccc2-c2ccccc2C1=O | inactive
C[C@H](CO)N1C[C@H](C)[C@@H](CN(C)C(=O)Nc2cccc3ccccc23)Oc2ccc(NC(=O)Cc3cn(C)c4ccccc34)cc2C1=O | inactive
C[C@H]1CCCCO[C@H](CN(C)C(=O)Nc2ccc(C(F)(F)F)cc2)[C@@H](C)CN([C@@H](C)CO)C(=O)c2cc(NS(C)(=O)=O)ccc2O1 | inactive
CC(C)NC(=O)N(C)C[C@@H]1Oc2ccc(NS(=O)(=O)c3ccccc3)cc2C(=O)N([C@H](C)CO)C[C@@H]1C | inactive
COc1ccc(S(=O)(=O)N(C)C[C@@H]2Oc3ccc(NS(=O)(=O)c4cccs4)cc3C(=O)N([C@@H](C)CO)C[C@H]2C)cc1 | inactive
C[C@H]1CN([C@@H](C)CO)C(=O)Cc2cc(NC(=O)Nc3ccc(C(F)(F)F)cc3)ccc2O[C@@H]1CN(C)Cc1ccc(Oc2ccccc2)cc1 | active
C[C@@H]1CCCCO[C@H](CN(C)Cc2ccc(C(F)(F)F)cc2)[C@@H](C)CN([C@@H](C)CO)C(=O)c2cc(NC(=O)Nc3ccc(C(F)(F)F)cc3)ccc2O1 | inactive
C[C@@H]1CN([C@@H](C)CO)C(=O)Cc2cc(NC(=O)Cc3ccccc3)ccc2O[C@@H]1CN(C)Cc1ccc(Cl)c(Cl)c1 | active
CO[C@@H](CN(C)S(=O)(=O)c1cccc(Cl)c1)[C@@H](C)CN([C@H](C)CO)S(=O)(=O)c1cccc(Cl)c1 | inactive
C[C@@H]1CCCCO[C@H](CN(C)Cc2ccccc2)[C@H](C)CN([C@@H](C)CO)C(=O)c2cc(NC(=O)Nc3ccc(C(F)(F)F)cc3)ccc2O1 | active
COc1ccc(S(=O)(=O)Nc2ccc3c(c2)C(=O)N([C@@H](C)CO)C[C@H](C)[C@@H](CN(C)C(=O)Nc2c(C)noc2C)O3)cc1 | inactive
C[C@H]1CN([C@@H](C)CO)C(=O)Cc2cc(NS(=O)(=O)c3cccs3)ccc2O[C@@H]1CN(C)Cc1ccc(Oc2ccccc2)cc1 | inactive
O=C(Nc1ccc(Cl)cc1C(=O)c1ccc(Cl)cc1)c1cc(Br)ccc1NS(=O)(=O)c1ccc(Cl)cc1 | inactive
COCC#Cc1ccc2c(c1)O[C@@H](CN(C)C(=O)COC)[C@H](C)CN([C@@H](C)CO)S2(=O)=O | inactive
C[C@H](CO)N1C[C@H](C)[C@H](CN(C)Cc2ccc(Oc3ccccc3)cc2)Oc2ccc(NC(=O)Nc3ccc(F)cc3)cc2C1=O | active
COc1ccc(NC(=O)N(C)C[C@@H]2Oc3ncc(C#CCN(C)C)cc3C(=O)N([C@@H](C)CO)C[C@H]2C)cc1 | inactive
